In PubChem BioAssay (NCI):
The panel holds about 83,000 compounds, 20% with a hit somewhere; the sample as a whole holds those more often.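 Growth was measured after 48 h exposure to one concentration of compound in 96-well plates. Values under 10 count as active.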 Values without a mark were called inactive. Calls of active or inactive are those of the source.

What was measured:
Test in all cases: NCI-60 one-dose screen, 48 h (100 = growth as untreated, 0 = no growth, -100 = all killed)
Conditions in all cases: 10 µM unless noted
T-47D breast = tested on: T-47D breast
BT-549 breast = tested on: BT-549 breast
MDA-MB-435 melanoma = tested on: MDA-MB-435 melanoma
SW-620 colon = tested on: SW-620 colon
MCF7 breast = tested on: MCF7 breast
HCT-116 colon = tested on: HCT-116 colon
HCC-2998 colon = tested on: HCC-2998 colon
KM12 colon = tested on: KM12 colon

CCOC(=O)C(=Cc1cccc(Br)c1)C(=O)OCC
growth (T-47D breast): 1.63% (active) | growth (BT-549 breast): 28% | growth (MDA-MB-435 melanoma): 23.7% | growth (SW-620 colon): 25.9% | growth (MCF7 breast): 11% | growth (HCT-116 colon): 14% | growth (HCC-2998 colon): 101% | growth (KM12 colon): 11.9%

O=C(Cn1c2c(c3ccccc31)CCCC2)Nc1ccc(-c2nc3ccccc3s2)cc1
growth (T-47D breast): 80.1% | growth (BT-549 breast): 115% | growth (MDA-MB-435 melanoma): 104% | growth (SW-620 colon): 109% | growth (MCF7 breast): 30.8% | growth (HCT-116 colon): 125% | growth (HCC-2998 colon): 108% | growth (KM12 colon): 101%

OB(O)c1cccc(-c2nc3ccc4[nH]ncc4c3c3c2CCCC3)c1
growth (T-47D breast): 66.6% | growth (BT-549 breast): 35.5% | growth (MDA-MB-435 melanoma): 45.3% | growth (SW-620 colon): 29.9% | growth (MCF7 breast): 70.1% | growth (HCT-116 colon): 25% | growth (HCC-2998 colon): 77.3% | growth (KM12 colon): 36.1%

COc1ccc(/C=C2\COc3ccc(O)cc3C2=O)c(OC)c1OC
growth (T-47D breast): 64.7% | growth (BT-549 breast): 72.3% | growth (MDA-MB-435 melanoma): 24.9% | growth (SW-620 colon): 38.9% | growth (MCF7 breast): 24.5% | growth (HCT-116 colon): 70.8% | growth (HCC-2998 colon): 86.4% | growth (KM12 colon): 44.3%

Nc1nc(=S)c2ncn(C3OC(COP(=O)(O)O)C(O)C3O)c2[nH]1 (stereo not given)
growth (T-47D breast): 30.4% | growth (BT-549 breast): 48.8% | growth (MDA-MB-435 melanoma): 15.5% | growth (SW-620 colon): 32.2% | growth (MCF7 breast): 9.34% (active) | growth (HCT-116 colon): 22.9% | growth (HCC-2998 colon): 20.8% | growth (KM12 colon): 18.4%

CC/C(=C(/c1ccc(Cl)cc1)c1ccc(OCCN2CCCC2)cc1)c1ccc(OC)cc1
growth (T-47D breast): 43.7% | growth (BT-549 breast): 85.8% | growth (MDA-MB-435 melanoma): 73.5% | growth (SW-620 colon): 60.2% | growth (MCF7 breast): 18.5% | growth (HCT-116 colon): 65.9% | growth (HCC-2998 colon): 71.1% | growth (KM12 colon): 56%

C=C1CC[C@@H]2[C@](C)(COC(C)=O)[C@H](OC(C)=O)CC[C@@]2(C)[C@@H]1CC(Sc1ccccc1)C1=CCOC1=O (stereo not given in full)
growth (T-47D breast): 7.94% (active) | growth (BT-549 breast): -22.6% (active) | growth (MDA-MB-435 melanoma): 101% | growth (SW-620 colon): 0.833% (active) | growth (MCF7 breast): 2.14% (active) | growth (HCT-116 colon): -34.6% (active) | growth (HCC-2998 colon): 44.7% | growth (KM12 colon): 18.6%

CSc1nnc(-c2cnn3c2NC(c2ccccc2)C3)n1-c1ccc(C(F)(F)F)cc1 (stereo not given)
growth (T-47D breast): 54.2% | growth (BT-549 breast): 85.7% | growth (MDA-MB-435 melanoma): -25.7% (active) | growth (SW-620 colon): 50.9% | growth (MCF7 breast): 26.9% | growth (HCT-116 colon): 46% | growth (HCC-2998 colon): 85.9% | growth (KM12 colon): 49.3%

CCCCC(=O)Nc1ncc(Cc2ccc(Cl)cc2)s1
growth (T-47D breast): 56.4% | growth (BT-549 breast): 65% | growth (MDA-MB-435 melanoma): 0.64% (active) | growth (SW-620 colon): 37.7% | growth (MCF7 breast): 37.4% | growth (HCT-116 colon): 53.6% | growth (HCC-2998 colon): 65.8% | growth (KM12 colon): 38.8%

COc1cc2c(c(OC)c1OC)-c1ccc(OC)c(=O)cc1[C@@H](NC(=O)CCl)CC2
growth (T-47D breast): 73.7% | growth (BT-549 breast): -48.8% (active) | growth (MDA-MB-435 melanoma): 8% (active) | growth (SW-620 colon): 21.3% | growth (MCF7 breast): 18.1% | growth (HCT-116 colon): -39.3% (active) | growth (HCC-2998 colon): 5.69% (active) | growth (KM12 colon): -10.3% (active)

C[C@@H]1CCC[C@H]1CC(N)C(=O)O (stereo not given in full)
growth (T-47D breast): 106% | growth (BT-549 breast): 106% | growth (MDA-MB-435 melanoma): 98.6% | growth (SW-620 colon): 102% | growth (MCF7 breast): 91.7% | growth (HCT-116 colon): 95.7% | growth (HCC-2998 colon): 103% | growth (KM12 colon): 106%

CN(CCn1sc(=O)n(Cc2ccccc2)c1=O)Cc1ccc2c(Cl)cc(Cl)c(O)c2n1
growth (T-47D breast): 44.9% | growth (BT-549 breast): 70.5% | growth (MDA-MB-435 melanoma): 55.8% | growth (SW-620 colon): 22.7% | growth (MCF7 breast): 29.9% | growth (HCT-116 colon): 19% | growth (HCC-2998 colon): 52.2% | growth (KM12 colon): 37.1%

CN1CCN(Cc2ccc(NC(=O)c3cncc(C#Cc4cnc(N)c5ccccc45)c3)cc2C(F)(F)F)CC1
growth (T-47D breast): -60.6% (active) | growth (BT-549 breast): 25.9% | growth (MDA-MB-435 melanoma): -88.7% (active) | growth (SW-620 colon): -73.4% (active) | growth (MCF7 breast): -76.8% (active) | growth (HCT-116 colon): -60.9% (active) | growth (HCC-2998 colon): -92.3% (active) | growth (KM12 colon): -86.6% (active)

Oc1ccc(CN2CCC(N3CCCCC3)CC2)c2cccnc12
growth (T-47D breast): 15% | growth (BT-549 breast): 38.9% | growth (MDA-MB-435 melanoma): 18.7% | growth (SW-620 colon): 30.2% | growth (MCF7 breast): 11.8% | growth (HCT-116 colon): 18.9% | growth (HCC-2998 colon): 32.2% | growth (KM12 colon): 30.8%

O=C1/C(=C/c2ccccc2Br)COc2ccc(O)c(O)c21
growth (T-47D breast): -7.17% (active) | growth (BT-549 breast): 14.7% | growth (MDA-MB-435 melanoma): 2.78% (active) | growth (SW-620 colon): 5.6% (active) | growth (MCF7 breast): 20.9% | growth (HCT-116 colon): -3.23% (active) | growth (HCC-2998 colon): 44.2% | growth (KM12 colon): -7.57% (active)
